Results as given in publication PMC4552634, “A New Set of Chemical Starting Points with Plasmodium falciparum Transmission-Blocking Potential for Antimalarial Drug Discovery” (PLoS ONE, 2015).
Like-named read-outs stand apart in the source and are kept apart here. Screen size: about 13,000 compounds; about 3,200 (25%) showed an effect of 50% or more. This is one part of the list.

Test system: P. falciparum stage V gametocytes
Parameters: BacTiter-Glo ATP luminescence viability of purified stage V gametocytes in 384-well plates, per cent inhibition versus DMSO
Details: 48 h, 5 µM, inhibitor

SMILES	% Inhibition	% Inhibition (% Inhibition)
COc1cc(SC)c(Br)cc1-c1nc2ccncc2[nH]1 [TCMDC-138164]	-13.77%	
CN(C)Cc1cc2c(O)c(Cc3ccccc3)ccc2o1 [TCMDC-124091]	7.975%	
OCCCCCCNc1nc(NCc2ccccc2-c2ccc(C(F)(F)F)cc2)nc(N2CCNCC2)n1 [TCMDC-134126]	66.94%	
O=C(Nc1ccc(C(F)(F)F)cc1)c1cccc(S(=O)(=O)NC2CCN(CC3CCCCC3)CC2)c1 [TCMDC-133671]	8.091%	
COc1ccc(-c2cc3ncn(CC(=O)N4CCN(c5cccc(OC)c5)CC4)c(=O)c3s2)cc1 [TCMDC-125255]	66.27%	
O=C(Nc1ccc(-c2nc3ccccc3[nH]2)cc1)C1CCCN(C2CCC2)C1 (stereo not drawn) [TCMDC-124687]	-67.58%	
Cc1ccc2c(OCCN3CCC(Cc4cc5c(cc4F)OCC(=O)N5)CC3)cc(F)cc2n1 [TCMDC-141447]	-8.259%	
O=C(/C=C/c1ccc(O)cc1)NC1CCC(CN2CCC(c3c[nH]c4ccccc34)CC2)CC1 (stereo not drawn) [TCMDC-139719]	17.65%	
COc1cc(CNCCCNc2nc3ncccc3[nH]2)c2[nH]cc(Br)c2c1 [TCMDC-140259]	-28.64%	
CCCCCCN1CCCN(Cc2ccc(C(=O)Nc3cccc(CC)c3)cc2)CC1 [TCMDC-136412]	-23.63%	
CCCCCc1ccc(N2C(N)=NC(N)=NC2(C)C)cc1 [TCMDC-137709]	8.731%	
Cc1nc2ccc3ccc(CN(C)c4ccc(C(=O)N[C@@H](CCC(=O)O)C(=O)O)cc4)cc3c2c(=O)[nH]1 [TCMDC-138089]	24.11%	
Cc1cnc(-c2cccc(C(=O)NC3CCC(CCN4CCc5ccc(C#N)cc5CC4)CC3)c2)[nH]1 (stereo not drawn) [TCMDC-139842]	-56.62%	
Cc1cn(CC(=O)Nc2cccc(-c3cccc(-c4nc5c(C)cccc5[nH]4)c3)c2)c(=O)[nH]c1=O [TCMDC-137037]	-3.611%	
COc1cc(Nc2ncnc3cc(OC)c(OC)cc23)cc([N+](=O)[O-])c1 [TCMDC-138138]	82.08%	
CC(C)N1CCN(C(CN2CCN(CCCOc3ccc4nonc4c3)CC2)c2ccc(F)cc2)CC1 (stereo not drawn) [TCMDC-135500]	92.96%	
CCCN1CCC(NCc2cn(C)nc2-c2ccc(Oc3ccccc3)cc2)CC1 [TCMDC-124676]	46.58%	
COc1ccc2nccc([C@@H](O)CN3CCC(NCc4nc5ccccc5s4)CC3)c2c1 [TCMDC-140790]	-20.83%	
O=C(C=Cc1ccc(Cl)c(Cl)c1)NCCCCCN1CCCC(CCCNS(=O)(=O)c2cccc3cccnc23)C1 (stereo not drawn) [TCMDC-139594]	96.79%	
O=C(O)c1ccc(-c2cnc3ccc(NC4CCC(O)CC4)nn23)cc1 (stereo not drawn) [TCMDC-136692]	8.489%	
O=S(=O)(Nc1ccc2nccc(N3CCNCC3)c2c1)c1ccc2c(Cl)cccc2c1 [TCMDC-139383]	15.64%	

SMILES	% Inhibition	% Inhibition (% Inhibition)
CC(=O)c1ccc(N2C(=O)C3C(Cc4ccc(OC(C)(C)C)cc4)NC4(C(=O)N(Cc5ccc(C(C)(C)C)cc5)c5ccccc54)C3C2=O)cc1 (stereo not drawn) [TCMDC-139773]	1.15%	
CC(C)(C)c1ccc(CNCC(C)(C)c2nc(-c3ccc(Cl)c(O)c3)c(-c3ccnc(N)n3)[nH]2)cc1 [TCMDC-141165]	3.988%	
O=C(NCCCN1CCN(c2cccc(Cl)c2)CC1)c1ccc(-c2nc3cc(Cl)c(Cl)cc3[nH]2)c(F)c1 [TCMDC-140084]	-21.33%	
CS(=O)(=O)Nc1cccc(-c2cnc3[nH]cc(-c4ccc(CCC(=O)O)cc4)c3c2)c1 [TCMDC-136222]	-32.54%	
Cc1[nH]c(C)c(-c2ccc(Oc3ccc(C(F)(F)F)cc3)cc2)c(=O)c1Br [TCMDC-137406]	68.39%	
CS(=O)(=O)Cc1ccc(Nc2nccc(-c3c(-c4cccc(C(=O)Nc5c(F)cccc5F)c4)nn4ccccc34)n2)cc1 [TCMDC-135742]	-95.17%	
CCN(CC)CCN(Cc1ccc(-c2ccc(C(F)(F)F)cc2)cc1)C(=O)Cn1c(CCc2cc(F)ccc2F)nc(=O)c2ccccc21 [TCMDC-140941]	67.52%	
Cc1[nH]c2ccc(-c3ccc(OC(F)(F)F)cc3)cc2c(=O)c1C#N [TCMDC-136129]	23.98%	
CCn1c(-c2nonc2N)nc2c(-c3cccc(NC(=O)Nc4cccc(Cl)c4)c3)ncc(OCCCN)c21 [TCMDC-136193]	104.3%	
O=C(Nc1cccc(CN2CCCN(Cc3cccnc3)CC2)c1)c1ccc(Cl)c(Cl)c1 [TCMDC-141824]	12.34%	
Cc1cccc2[nH]c(-c3cccc(-c4cccc(NC(=O)CC5NC(=O)c6ccccc65)c4)c3)nc12 (stereo not drawn) [TCMDC-137093]	12.03%	
COc1ccc(-n2cc(CNCCCn3ccnc3)c(-c3cccc(F)c3)n2)cc1 [TCMDC-124651]	46.38%	
Fc1ccc2nc(-c3ccc(-c4ccc(CNCCN5CCNCC5)cc4)cc3)[nH]c2c1 [TCMDC-132866]	95.81%	
COc1cc(Cc2cnc(N)nc2N)cc(OCCCS(=O)(=O)O)c1OC [TCMDC-137357]	-4.274%	
N#Cc1ccc(N[C@@H](CC2CCCCC2)C(=O)N[C@@H]2CCCc3ccccc32)c2ccccc12 [TCMDC-136633]	13.98%	
CCCCCN1CCCC1CNS(=O)(=O)c1cccc(C(=O)Nc2cccc(C#N)c2)c1 (stereo not drawn) [TCMDC-133690]	-52.73%	
O=S(=O)(Nc1cccc(CCN2CCCCC2CCN2CCCC2)c1)c1ccc(-c2ccccc2)cc1 (stereo not drawn) [TCMDC-134093]	39.18%	
Cc1ccc([N+](=O)[O-])cc1NC(=O)N(CC(O)c1ccccc1)C1CCCCC1 (stereo not drawn) [TCMDC-123672]	2.226%	
Cc1cc(Nc2cccc(C#N)c2)nc(Nc2ccccc2C)n1 [TCMDC-133471]	-8.734%	
O=S(=O)(NC1CCCCN(Cc2ccccc2O)C1)c1ccc(C(F)(F)F)cc1 (stereo not drawn) [TCMDC-141803]	-6.826%	
C/C=C1\CN2CC[C@H]1C[C@H]2[C@H](O)c1ccnc2ccc(OC)cc12 [TCMDC-138275]		1.908%
